FBA Mtb inh: Mtb FBA enzyme inhibitors, primary screen, biochemical, fluorescence, strain H37Rv | Fructose-bisphosphate aldolase (Mycobacterium tuberculosis (strain ATCC 25618 / H37Rv)), … | 2.3% of 360,000 active | inhibition, % at 1 µM | AID 588726, 2011 | purified M. tuberculosis FBA, fluorescence read-out; in the data active = inhibition above about 27%;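 note: 0% = vehicle and 100% = reference inhibitor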
Target sequence (P9WQA3 whole entry, looked up): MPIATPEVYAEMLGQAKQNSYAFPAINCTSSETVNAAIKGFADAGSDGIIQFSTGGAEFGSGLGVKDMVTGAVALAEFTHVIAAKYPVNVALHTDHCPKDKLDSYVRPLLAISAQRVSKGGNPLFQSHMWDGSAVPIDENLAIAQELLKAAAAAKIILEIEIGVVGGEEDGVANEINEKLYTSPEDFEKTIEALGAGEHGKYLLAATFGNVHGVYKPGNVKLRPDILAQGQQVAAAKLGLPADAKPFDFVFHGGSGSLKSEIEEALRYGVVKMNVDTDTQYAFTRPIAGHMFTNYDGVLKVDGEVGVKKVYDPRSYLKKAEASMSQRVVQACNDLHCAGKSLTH
CCHF vOTU inh-1: CCHFV vOTU protease inhibitors, primary screen, biochemical, Pep-AMC substrate, fluorescence; Crimean-Congo hemorrhagic fever virus L polyprotein viral ovarian tumor (vOTU) protease …; inhibition, % at 11.5 µM; 0.55% of 370,000 active; AID 651958, 2012; note: 0% = vehicle wells with enzyme and 100% = no enzyme wells
MazF activator: activators of E. coli MazEF toxin-antitoxin RNase, primary screen, biochemical, fluorescence, uHTS; Endoribonuclease toxin MazF (Escherichia coli (strain K12)), P0AE70; FAM/BHQ RNA-DNA oligo cleavage fluorescence, 5 h; activation, % at 20 µM; 0.32% of 350,000 active; AID 504720, 2011; in the data active = activation above about 50%
Target sequence (P0AE70 whole entry, looked up): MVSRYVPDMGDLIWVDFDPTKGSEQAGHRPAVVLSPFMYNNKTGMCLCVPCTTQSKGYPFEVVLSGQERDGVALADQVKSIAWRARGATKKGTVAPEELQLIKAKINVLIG
GDH-TPI inh: GDH-TPI coupling enzyme inhibitors, primary screen, artefact control for M. tuberculosis FBA inhibitor project, biochemical, absorbance, full deck; GDH-TPI coupled enzyme counterscreen, NADH absorbance; inhibition, % at 4.8 µM; 1.2% of 360,000 active;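 note: 0% = DMSO wells and 100% = wells lacking the enzyme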
Mtb bLac sens: beta-lactam sensitization of Mtb H37Rv, H37Rv; 0.27% of 330,000 active; AID 434955, 2010; inhibition, % at 25 µM; M. tuberculosis H37Rv growth with meropenem, percent inhibition; call rule not given here;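 note: growth measured after seven days incubation then overnight dye step; 0% = bacteria only wells and 100% = bacteria with antibiotic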
CCHF vOTU inh-2: CCHFV vOTU protease inhibitors, confirmation, biochemical, Pep-AMC substrate, fluorescence; shares compounds with CCHF vOTU inh-1; Recombinant CCHFV vOTU; inhibition, % at 11.5 µM; 17% of 1,900 active
* marks the source's active call; other numbers are inactive results; / = not tested or not shown. An excerpt weighted towards active compounds, which were near 4% of everything screened. Cut-off read from the data, not from the text of the source, unless noted: active = inhibition above about 30%; inactive = the rest.

SMILES | FBA Mtb inh | CCHF vOTU inh-1 | MazF activator | GDH-TPI inh | Mtb bLac sens | CCHF vOTU inh-2
Nc1ccc(N=Nc2ccc(O)cc2)c(N)n1 | -12.2 | 38.4* | -7.3 | 12.1 | / | 7.0
CCOc1cc(OCC)cc(C(=O)N2CCC[C@@H]2C(=O)N2CCC[C@@H]2C(=O)NCc2cccc(OC)c2)c1 | / | -4.7 | / | / | / | /
CCN(CC)c1ccc(/C=N/NC(=O)c2c(Cl)cnn2C)c(O)c1 | 8.4 | 36.1* | -3.9 | 16.6 | 7.7 | -11.0
COC(=O)C1CN(Cc2ccc(C)cc2)CCS(=O)(=O)N1Cc1cn(Cc2ccccc2)nn1 (stereo not given) | / | 1.1 | / | / | / | /
C[C@H]1COc2cc(Br)ccc2S(=O)(=O)N1Cc1cn(Cc2ccc(Br)cc2)nn1 | / | -4.9 | / | / | / | /
Oc1c(N=Nc2nn[nH]n2)ccc2ccccc12 | -9.4 | 97.8* | / | / | / | 83.8*
CC(=O)CC[C@H]1CC[C@]2(CCCN(S(=O)(=O)C3CCCCC3)C2)O1 | / | -0.1 | / | / | / | /
Cn1nccc1C(=O)Oc1ccc(/C=N/NC(=O)c2ccccc2O)cc1 | -0.2 | -13.6 | -2.6 | 17.9 | 91.7 | /
COC(=O)[C@@]12C[C@@H](CC(=O)NCCC(C)C)C(=O)N(CCc3ccc(OC)c(OC)c3)C1=CCC(C)(C)C2 | / | 29.8* | / | / | / | 1.9
COc1ccc2ccccc2c1C1CC(=O)N2CN(C3CCCCC3)CSC2=C1C#N (stereo not given) | 4.5 | 46.9* | -3.2 | 4.0 | -3.0 | 35.1*
O=C(CNc1cccc2ccccc12)N/N=C/c1ccc[nH]1 | 19.2 | -2.1 | 12.7 | -3.2 | -6.6 | /
CC(O)(CC(=O)CC(=O)c1ccccc1)c1ccccc1 (stereo not given) | -2.5 | 0.5 | 14.0 | 24.6 | / | /
C=CCN1[C@@H](C)COc2cc(N3CCCC3)ccc2S1(=O)=O | / | -6.7 | / | / | / | /
COC(=O)[C@@]12C[C@@H](CC(=O)NCCCCc3ccccc3)C(=O)N(Cc3cccc4ccccc34)C1=CCC(C)(C)C2 | / | 29.9* | / | / | / | 8.5
CCOC(=O)CCCNC(=O)OC1CC2CC1[C@H]1CCCCN1[C@H]2C (stereo not given in full) | / | -4.9 | / | / | / | /
Cc1c(C(=O)O)cccc1-c1ccc(C=O)o1 | 4.3 | 36.4* | 3.1 | 21.6 | 3.5 | -18.9
CCOc1ccccc1NC(=O)c1cc2c(C)nn(-c3ccccc3)c2s1 | / | -3.6 | / | / | / | /
Cc1cc(C(=O)N/N=C/c2ccc([N+](=O)[O-])s2)c2ccccc2n1 | -6.0 | 30.5* | 11.7 | 8.0 | 98.7 | -6.5
O=[N+]([O-])c1ccccc1-c1ccc(C(=S)N2CCCCC2)o1 | 2.4 | 9.8 | -4.0 | 20.0 | 57.6 | /
Nn1cnnc1N/N=C/c1ccc(F)cc1 | -5.2 | 91.7* | -37.6 | 8.6 | 52.6 | -17.6
N#Cc1cc2ccc(N3CCOCC3)cc2cc1C#N | 13.5 | 73.2* | 43.7 | 0.0 | 3.3 | -57.6
CCN1/C(=C/C=C/c2oc3ccc(-c4ccccc4)cc3[n+]2CC)Oc2ccc(-c3ccccc3)cc21 | -18.7 | 36.7* | / | 12.2 | 94.8 | 17.5
CN(C)c1ccc(N=C/C=C2\N(C)c3ccccc3C2(C)C)cc1 | -6.2 | 21.7 | 15.8 | 30.6 | 13.4 | /
COc1ccc(N2C(=O)c3n[nH]c(C)c3C2c2ccccc2)cc1 (stereo not given) | / | 4.9 | / | / | / | /
CCO/C=C1/C(=O)N(Cc2ccccc2)C(=O)c2ccccc21 | 2.5 | 95.1* | 6.3 | -1.1 | 1.7 | 108.1*
COc1ccc(S[C@]2(C(=O)N3CCOCC3)CC(=O)N[C@@H]2c2ccc(OC)cc2)cc1 | / | -9.3 | / | / | / | /
CN(C)S(=O)(=O)c1cccc(NC(=O)c2cc(=O)[nH]c3ccccc23)c1 | 1.6 | 3.2 | -0.1 | 2.9 | 3.0 | /
